GRIN3A LBD mod: binders of NR3A ligand-binding domain, primary screen, biophysical, differential scanning fluorimetry, uHTS; NR3A LBD differential scanning fluorimetry, Tm shift; 0% = protein alone, 100% = glycine-bound protein; Tm shift relative to glycine control, % at 25 µM; actives 2.5% (n = 340,000); AID 1259313, 2017;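 active = melting temperature shift of at least 10% of the positive control shift, at one fixed dose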
ANO1 activ: TMEM16A chloride channel activators or potentiators, primary screen, cell-based, HTS. HEK293 TMEM16A/YFP-H148Q/I152L, iodide quench fluorescence; stronger effect = lower value. AID 623877, 2012. B-score at 10 µM. Anoctamin-1 (Mus musculus), Q8BHY3. actives 0.3% (n = 340,000);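 active = fluorescence-ratio B-score plate-corrected deviation score at least 3 library SD below zero, with starting fluorescence score within 5 deviations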;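 note: channel opened by trigger with iodide after compound preincubation; score built on the fluorescence ratio of max minus min over baseline; more negative score means more quench and so TMEM16A activation or potentiation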
Target sequence (Q8BHY3 whole entry, looked up): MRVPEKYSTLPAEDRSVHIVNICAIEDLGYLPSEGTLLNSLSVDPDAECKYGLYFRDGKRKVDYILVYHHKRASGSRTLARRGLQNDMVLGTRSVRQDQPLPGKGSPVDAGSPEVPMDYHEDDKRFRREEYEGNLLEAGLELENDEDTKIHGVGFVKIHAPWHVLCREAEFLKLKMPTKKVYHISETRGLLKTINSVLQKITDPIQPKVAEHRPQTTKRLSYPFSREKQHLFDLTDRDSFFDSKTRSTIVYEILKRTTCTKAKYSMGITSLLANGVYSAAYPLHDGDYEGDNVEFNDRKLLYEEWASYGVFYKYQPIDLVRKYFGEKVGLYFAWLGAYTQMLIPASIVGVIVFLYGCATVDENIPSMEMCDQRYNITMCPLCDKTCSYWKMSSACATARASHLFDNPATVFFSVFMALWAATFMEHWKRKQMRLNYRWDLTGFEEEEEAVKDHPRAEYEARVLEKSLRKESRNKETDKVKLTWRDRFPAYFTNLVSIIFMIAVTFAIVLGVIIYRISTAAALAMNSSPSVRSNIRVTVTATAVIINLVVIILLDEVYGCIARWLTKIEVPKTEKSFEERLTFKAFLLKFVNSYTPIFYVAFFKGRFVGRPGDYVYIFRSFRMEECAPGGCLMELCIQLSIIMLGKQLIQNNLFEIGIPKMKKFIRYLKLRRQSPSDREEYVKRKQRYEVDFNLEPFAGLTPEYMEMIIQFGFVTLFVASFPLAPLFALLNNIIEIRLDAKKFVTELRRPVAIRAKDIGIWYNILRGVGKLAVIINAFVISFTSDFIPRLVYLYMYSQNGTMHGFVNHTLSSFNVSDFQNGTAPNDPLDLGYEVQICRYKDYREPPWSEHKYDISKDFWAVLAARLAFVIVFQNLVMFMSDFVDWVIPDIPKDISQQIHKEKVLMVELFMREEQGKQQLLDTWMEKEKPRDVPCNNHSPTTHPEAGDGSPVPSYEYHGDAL
CRFR2-BP ag: agonists of CRF-BP/CRF-R2 complex, primary screen, cell-based, HEK293, calcium dye fluorescence, uHTS; CRF-binding protein / CRF receptor 2 complex (human); calcium dye fluorescence (FLIPR); percent of saturating CRF peptide response; activation, % at 13.2 µM; actives 0.46% (n = 350,000); AID 588473, 2011;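 active = activation of at least 50%, plus an integration ratio under a set limit after plate pattern correction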;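 note: plate controls were neutral control wells without compound for no effect and CRF at EC100 for full effect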
ANO1 block: TMEM16A chloride channel inhibitors, primary screen, cell-based, HTS; HEK293 TMEM16A/YFP iodide influx fluorescence, ionomycin; normalized B-score (activity score, 25-100; higher = stronger inhibition) at 10 µM; actives 1.2% (n = 310,000);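 active = ratio plate-corrected score three or more library SD toward inhibition, starting fluorescence score within five deviations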;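 note: score derived from kinetic fluorescence span divided by baseline fluorescence per well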
MPTP inh: mitochondrial permeability transition pore inhibitors, primary screen, biochemical, isolated mouse mitochondria, absorbance | Ca2+ swelling absorbance, 30 min | AID 602449, 2012 | actives 1.4% (n = 360,000) | inhibition, % at 10 µM;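 active = inhibition of 50% or more, scaled per plate between neutral and stimulator controls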;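 note: 0% = DMSO wells given calcium and 100% = 1 mM EGTA wells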
CRFBP-R2 block: antagonists of CRF-BP/CRF-R2 complex, primary screen, cell-based, HEK293, calcium dye fluorescence, uHTS | inhibition, % at 11.8 µM | actives 0.59% (n = 350,000) | CRF-induced calcium fluorescence;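 active = inhibition of the ligand-induced calcium signal above about 50% at the single tested concentration, limit read from the data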
Numbers without * were called inactive; i = inactive; x = not tested or not shown. Shown are actives, neighbours in structure and some others; about 5.1% of the full set was active somewhere.

SMILES | GRIN3A LBD mod | ANO1 activ | CRFR2-BP ag | ANO1 block | MPTP inh | CRFBP-R2 block
C/C(CCc1ccc2c(c1)OCO2)=N\N=C(/N)SC1CC(=O)N(c2ccc(Cl)cc2)C1=O (stereo unspecified) | 16* | i | 0 | i | 2 | -17
COc1ccc(C=NNc2ccc(S(=O)(=O)Nc3ccccc3C(=O)O)cc2[N+](=O)[O-])c(OC)c1 | 457* | i | -1 | x | 41 | 34
CCn1c(C(C)NC(=O)c2cccs2)n[nH]c1=S (stereo unspecified) | 10* | i | -1 | i | -5 | -11
COc1cccc2cc(C(=O)CC3(O)C(=O)N(Cc4ccccc4)c4ccccc43)c(=O)oc12 (stereo unspecified) | 15* | i | -2 | i | 5 | -2
Cc1ccccc1OCC(O)Cn1c(SC(C)C)nc2c1c(=O)[nH]c(=O)n2C (stereo unspecified) | 0 | i | -1 | i | 0 | -5
Cc1c(NS(=O)(=O)c2cccc(C(=O)NCc3cccc(Cl)c3)c2)c(=O)n(-c2ccccc2)n1C | 0 | i | -2 | x | 1 | 1
Cc1cc(C(=O)N2CCCC(N3CCN(c4cccc(C(F)(F)F)c4)CC3)C2)no1 (stereo unspecified) | 20* | i | 0 | i | -3 | 8
Cc1ccccc1Cn1ccc(NC(=O)c2cc3ncc(Br)cn3n2)n1 | -1 | i | -1 | i | 1 | 66*
CCCC(=O)Nc1ccc(S(=O)(=O)N2CCc3ccccc32)cc1 | x | x | 2 | x | 0 | -9
Oc1nc(Nc2ccc(F)cc2)sc1/C=C1\C=Nc2ccccc21 | 34* | i | 0 | i | 40 | -30
O=[N+]([O-])c1ccccc1N/N=C/c1cccc(O)c1O | 0 | i | -2 | i | 5 | -7
CC(=O)Oc1cc2c(C(=O)NCc3ccncc3)c(C)oc2c2ccccc12 | -3 | -21* | 1 | i | 1 | 9
CCOc1ccc(Br)cc1S(=O)(=O)Nc1ccc(C(=O)Nc2ccc(C)cc2)cc1 | 18* | i | -3 | i | -4 | -8
CCOC(=O)C1CCN(C(=O)c2sccc2Cl)CC1 | 2 | i | -1 | i | 1 | 6
CCOCCCNC(=O)c1ccccc1SC | 0 | i | 1 | i | -2 | -19
O=[N+]([O-])c1ccc(S(=O)(=O)Nc2ccncc2)cc1 | 0 | i | 3 | i | 0 | -5
O=C(Nc1cnn(Cc2ccc(Cl)cc2)c1)c1ccc([N+](=O)[O-])cc1 | -9 | i | -2 | i | 2 | 20
Cc1c(O)c2c3c(cccc3c1O)C(=O)N(c1ccccc1)C2=O | -6 | i | 168* | i | 7 | -151
O=C(Nc1cccc(Cl)c1)OCCOc1ccccc1 | 15* | i | -1 | i | 3 | 4
COc1ccccc1NC(=O)CN1CCN(CC(=O)Nc2ccc(F)cc2)CC1 | -4 | i | 0 | i | 0 | -3
CCC(c1nnnn1-c1ccc2c(c1)OCCO2)N1CCN(Cc2c(F)cccc2Cl)CC1 (stereo unspecified) | x | x | x | x | 0 | x
Cc1ccc2c(C)c(C(=O)N3CCCCC3CO)oc2c1C (stereo unspecified) | -3 | i | 0 | i | 0 | -15
CC(C)c1cc(C(C)C)n2nc(N)nc2n1 | 10* | i | -2 | i | 1 | 24
CCCNS(=O)(=O)c1ccc(Oc2ncc(C(F)(F)F)cc2Cl)cc1 | -1 | i | 81* | i | 7 | -77
CCCCn1c(N)c(N(CC(C)C)C(=O)c2cc(=O)[nH]c3ccccc23)c(=O)[nH]c1=O | -2 | i | 0 | i | 0 | -2
O=C(O)c1ccccc1C(=O)Nc1ccc(S(=O)(=O)Nc2ccc(F)cc2)cc1 | 10* | i | 1 | i | 0 | -17
Cc1cc(C(N)=O)c2cc(Br)ccc2n1 | 13* | i | 1 | i | 1 | 5
COc1ccc2ccccc2c1C(O)c1nccn1C (stereo unspecified) | 2 | i | 104* | i | 1 | -107

Screening results (PubChem)
